Source: PubChem BioAssay
TGFb SMAD3 inh: blocks TGF-b signaling; HepG2 CAGA-GFP TGF-b/SMAD3 reporter, GFP fluorescence, 18 h; TGF-beta stimulated, 500 pg/mL final; Potency, µM (titrated, usually from 46.1 µM), actives largely listed as inhibitors; 1.2% of 410,000 active; also: nearly all actives have a fitted effect of over 65% in size
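HEPG2 CAGA-GFP cells (1000/well, DMEM with 1% FBS) were pre-incubated 2 h at 37 degrees C, given compound by pin tool, then stimulated with TGF-beta at 500 pg/mL final for 18 h before per-cell GFP fluorescence imaging.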
DT40 TDP1 CPT: DT40-hTDP1 cell growth loss with CPT; chicken DT40 Tdp1-/-;hTDP1 cells + 20 nM CPT, ATP luminescence, 48 h; 12% of 420,000 active; Potency, µM (doses to about 46.2 µM), actives largely listed as inhibitors; also: nearly all actives have a fitted effect of over 55% in size
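Chicken DT40 Tdp1-/- cells complemented with human TDP1, 400 cells/well, exposed to compounds plus 20 nM camptothecin for at least 48 h at 37 C; viability read as ATP content by CellTiter-Glo luminescence.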
ATXN2 expr inh: reduces ATXN2 reporter expression in HEK-293 cells; HEK-293 ATXN2-luciferase reporter, luminescence, 24 h; 0.72% of 360,000 active; AID 1745845; Potency, µM (highest dose often 57 µM), most hits filed as inhibitors; also: nearly all actives have a fitted effect of over 55% in size
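ATXN2-luciferase reporter cells (luciferase flanked by upstream and downstream ATXN2 gene portions) were treated 24 h at 37 °C with compounds at up to 57 uM. SteadyGlo luminescence gave expression; GF-AFC fluorescence gave viability.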
ATXN viability: reduces viability in counter-screen for ATXN expression inhibitors; 0.49% of 400,000 active; S2 cells (HEK-293 line with an ATXN2-luciferase reporter) viability, CellTiter-Fluor protease fluorescence, 24 h; Potency, µM (doses to about 56.7 µM), actives largely listed as cytotoxic; also: nearly all actives have a fitted effect of over 40% in size
HepG2 tox: HepG2 cytotoxicity, counter-screen for TGF-b inhibitors | Potency, µM (highest dose often 46.1 µM), hits mostly cytotoxic | HepG2 CAGA-GFP viability, ATP luminescence, 18 h | AID 588856 | 0.76% of 410,000 active
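CellTiter-Glo luminescence gave cytotoxicity after 18 hours at 37 degrees C. The cells were HepG2 CAGA-GFP in 1% FBS DMEM, stimulated with 500 pg/mL TGF-beta after compound addition. %Activity was normalised to no-cell wells (complete cell-killing) and DMSO (no toxicity), and curves were fitted and classified.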
TDP1 cell noCPT: qHTS for Inhibitors of human tyrosyl-DNA phosphodiesterase 1 (TDP1): qHTS in cells in absence of CPT; DT40 Tdp1-/- hTDP1 cells, no CPT, ATP luminescence, 48 h; Potency, µM (titrated, usually from 46.2 µM), usual class: inhibitors; 15% of 420,000 active; also: nearly all actives have a fitted effect of over 55% in size
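Chicken DT40 Tdp1-/- cells complemented with human TDP1, screened without camptothecin (DMSO vehicle only), 400 cells/well. Compounds pin-transferred, cells incubated at 37 °C for at least 48 hr. Growth read as ATP-dependent luminescence (CellTiter-Glo, 30 min at RT).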
Numbers stand for hits; – = inactive; ? = inconclusive; · = no result shown; ! = a repeat was not active; [ ] = remark or other dose. Shown are actives, neighbours in structure and some others; about 17% of the full set was active somewhere. Calls follow the shape of the dose curve; as a rule, active = well fitted curve in the direction sought with a large enough effect; inconclusive = small, poorly fitted or top-dose-only effect, or another doubt; inactive = no such curve, though single readings can be large; an effect the other way counts as inactive or inconclusive.

SMILES	TGFb SMAD3 inh	DT40 TDP1 CPT	ATXN2 expr inh	ATXN viability	HepG2 tox	TDP1 cell noCPT
Cc1nc(-c2ccc(S(=O)(=O)N3CCN(Cc4ccccc4)CC3)s2)cs1	–	?	·	–	–	9.2µM
O=C(NCCCN1CCOCC1)C(=O)NCC1OCCN1S(=O)(=O)c1ccc(Cl)cc1 (stereo not given)	–	–	·	–	–	?
CN(C(=O)CSc1ncn[nH]1)C1(C#N)CCCCC1	–	–	–	–	–	–
O=C(O)Cn1cc(C(=O)c2ccco2)c2ccccc21	–	–	–	–	–	–
CCOC(=O)n1c2ccccc2c(=O)n1CCO	–	–	–	–	–	–
Cc1cccc(C2c3[nH]c4ccccc4c3CCN2Cc2cnn(-c3ccc(F)cc3)c2)n1 (stereo not given)	–	–	–[11.3 µM]	–	–	–
COc1cc2c(c(OC)c1OC)C(c1ccc3c(c1)OCO3)CC(=O)O2 (stereo not given)	–	–	–	–	–	–
COc1ccc(C2CC(=O)C3=C(C2)Nc2ccccc2N(C(=O)CCC(=O)O)C3c2ccc(F)cc2)cc1 (stereo not given)	–	?	–	–	–	–
CC(=O)C1=C(C)Nc2ncnn2C1c1ccc(C)cc1 (stereo not given)	–	–	–	–	–	–
O=C(c1ccc(-n2cncn2)c2ccoc12)N1CCOCC1	–	–	–	–	–	–
COc1cc(-c2csc(CCn3nc(C)cc3C)n2)cc(OC)c1OC	–	21µM	–	–	–	18µM
COc1ccccc1N1CCN(C(CNS(=O)(=O)c2ccc(C)cc2)c2cccnc2)CC1 (stereo not given)	–	?	–	–	–	7.3µM
O=C(c1cc(-c2ccc(Br)cc2)n[nH]1)N1CCN(S(=O)(=O)c2ccc(Cl)s2)CC1	–	?	·	·	–	?
CS(=O)(=O)c1ccc(Nc2nc(C(N)Cc3ccc(Cl)cc3)cs2)cc1 (stereo not given)	?	12µM	?	–	–	16µM
O=C(c1cc(COc2c(F)cccc2F)on1)N1CCN(C2CCCCC2)C(=O)C1	–	?	–	–	–	?
COc1cccc(N2CCN(C(=O)c3cc(-c4ccc(F)cc4)[nH]c3C)CC2)c1	?	15µM	–	–	–	21µM
Cc1ccc(C)c(N=Nc2nc3ccccc3n2C)c1	?	5.8µM	–	?	–	3.5µM
CCOC(=O)c1c(NC(=O)COc2ccc(C)cc2C(C)(C)C)sc2c1CCC(C)C2 (stereo not given)	–	–	·	·	–	–
CCC(=O)Nc1ccc(Cl)c(NC(=S)NC(=O)COc2ccc(Cl)cc2)c1	–	–	–	–	–	–
Cc1ccc(S(=O)(=O)N2CCCc3cc(NS(=O)(=O)c4ccc(C)c(C)c4)ccc32)cc1	?	?	–	?	–	?
CC(C)CCn1c(CN2CC(C)OC(C)C2)nc2c1c(=O)n(C)c(=O)n2C (stereo not given)	–	–	–	?	–	–
CCCSc1ccc([C@@H]2[C@H]3C(=O)N(CC)C(=O)[C@H]3[C@]3(C(=O)OC)CCCCN23)cc1	–	?	–	–	–	16µM
COc1ccc(C(=O)N/N=C/c2cc3ccccc3[nH]c2=S)cc1	–	1.46µM	–	–	–	1.46µM
Cn1c(=O)n(-c2ccc(Br)cc2F)c(=O)c2sc3ccccc3c21	–	?	–	–	–	?
O=C(COC(=O)/C=C/c1ccccc1)NC1CCCCC1	–	–	–	?	–	–
SMILES	TGFb SMAD3 inh	DT40 TDP1 CPT	ATXN2 expr inh	ATXN viability	HepG2 tox	TDP1 cell noCPT
Cc1ccc2nc(N/N=C/c3ccco3)cc(C)c2c1	?	8.2µM	–	–	11.2µM	10.3µM
C/C(=N\NC(=S)NC1CCCCC1)c1cccc(C(F)(F)F)c1	–	21µM	–	–	–	23µM
COc1ccc(C(CCN2CCCCC2)c2c(OC)cc(OC)c3c(-c4ccccc4)cc(=O)oc23)cc1 (stereo not given)	?	21µM	?	22µM	18µM!	?
CC1=NN(Cc2ccccc2)C(=O)C1C(c1ccc(Cl)cc1)C(C#N)C#N (stereo not given)	–	10µM	–	–	–	10µM
CC(=O)N(C(C)=O)n1c(C)nc2sc3c(c2c1=O)CCCC3	–	–	·	–	–	–
CCOC(=O)[C@]12CCC=C1N(Cc1cccc3ccccc13)C(=O)[C@H](CC(=O)N1CCCC1)C2	·	18µM	–	?	·	23µM
CCOC(=O)/C=C1\SCC(=O)N1CC(O)CN1C(=O)CS/C1=C/C(=O)OCC (stereo not given)	–	–	–	–	–	–
COc1ccc(NC(=O)c2cc(C(=O)Nc3ccc(OC)cc3OC)cc([N+](=O)[O-])c2)c(OC)c1	–	–	–	–	–	–
COc1cc(/C=C\c2ccc(OC)cc2OC)cc(OC)c1	·	7.5µM	·	·	·	?
CCc1ccc(/C(C)=N/Nc2cc(Cl)nc(C)n2)cc1	?	23µM	–	–	–	?
COc1ccc(-c2oc3ccccc3c2C#Cc2cncn2C)cc1	–	16µM	?	?	–	18µM
O=C(NNC(=O)c1c(O)c2ccccc2[nH]c1=O)c1ccccc1	–	?	–	–	–	–
CCc1ccc(C2=CC(c3cccc(C)c3)n3c(nc4ccccc43)N2)cc1 (stereo not given)	?	?	–	–	–	2.6µM
